# Measurements published in PubChem BioAssay AID1159580 (chemical genetic matrix, 2015).
# Among all 5,500 compounds or so, about 2,000 (36%) were called active. Not shown: some 18% with an inconclusive outcome. The list shows a part of the results. A number with no mark means an inactive call. Rule as the data show it: active = normalized growth mostly below about 0.91 (no sharp cut-off); inconclusive = no clear call, values can overlap the other calls; inactive = mostly above about 0.92.
# Assay: chemical genetic growth profiling, strain panel (AID 1159580);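 also: tested at 20 µM; growth read once vehicle control cultures reached saturation at 30 °C; 1 = growth at the plate median or of vehicle wells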
# Settings: S. cerevisiae deletion strains, growth OD
# [1] = locus YAL040C, strain CLN3, stronger effect = lower value
# [2] = locus YCL061C, strain MRC1 (second series), stronger effect = lower value
# [3] = locus YDR150W, strain NUM1, stronger effect = lower value
# [4] = locus YDR363W, strain ESC2, stronger effect = lower value
# [5] = locus YER002W, strain NOP16, stronger effect = lower value
# [6] = locus YGR078C, strain PAC10, stronger effect = lower value
# [7] = locus YMR307W, strain GAS1, stronger effect = lower value
# [8] = locus YNL153C, strain GIM3, stronger effect = lower value
# [9] = locus YNL175C, strain NOP13, stronger effect = lower value
# [10] = locus YNL197C, strain WHI3, stronger effect = lower value
# [11] = locus YNL224C, strain SQS1, stronger effect = lower value
# [12] = locus YOR083W, strain WHI5 (second series), stronger effect = lower value
# [13] = locus YPL055C, strain LGE1, stronger effect = lower value
smiles,measurement,setting,value
CCCn1cnc2c1c(=O)n(CCCCC(C)=O)c(=O)n2C,normalized growth,"locus YAL013W, strain DEP1, stronger effect = lower value",1.01
same,normalized growth,[1],0.997
same,normalized growth,[2],1.01
same,normalized growth,[3],1.01
same,normalized growth,[4],0.961
same,normalized growth,[5],1.02
same,normalized growth,[6],1.01
same,normalized growth,"locus YJR075W, strain HOC1, stronger effect = lower value",1.02
same,normalized growth,[7],1.01
same,normalized growth,[8],1.04
same,normalized growth,[9],1.01
same,normalized growth,[10],0.996
same,normalized growth,[11],1.01
same,normalized growth,[12],1.01
same,normalized growth,[13],1.02
same,normalized growth,"locus YPL241C, strain CIN2, stronger effect = lower value",1.01
COC[C@H]1OC(=O)c2coc3c2[C@@]1(C)C1=C(C3=O)C2CCC(=O)[C@@]2(C)C[C@H]1OC(C)=O (some centres undefined),normalized growth,[1],0.0731 (active)
same,normalized growth,[2],0.141 (active)
same,normalized growth,[3],0.136 (active)
same,normalized growth,[4],0.206 (active)
same,normalized growth,[5],0.0648 (active)
same,normalized growth,[6],0.994
same,normalized growth,"locus YGR229C, strain SMI1, stronger effect = lower value",0.0613 (active)
same,normalized growth,"locus YMR263W, strain SAP30, stronger effect = lower value",0.0519 (active)
same,normalized growth,[7],0.0665 (active)
same,normalized growth,"locus YNL128W, strain TEP1, stronger effect = lower value",0.143 (active)
same,normalized growth,[8],0.101 (active)
same,normalized growth,[9],1
same,normalized growth,[10],0.0727 (active)
same,normalized growth,[11],0.0711 (active)
same,normalized growth,"locus YNL322C, strain KRE1, stronger effect = lower value",0.33 (active)
same,normalized growth,[12],0.359 (active)
same,normalized growth,[13],0.119 (active)
CC1SC(c2cccnc2)N(c2ccc(F)cc2F)C1=O (centres undefined),normalized growth,"locus YAR019C, strain CDC15, stronger effect = lower value",1
same,normalized growth,"locus YBL105C, strain PKC1, stronger effect = lower value",0.987
same,normalized growth,"locus YBR135W, strain CKS1, stronger effect = lower value",0.982
same,normalized growth,"locus YBR136W, strain MEC1, stronger effect = lower value",0.99
same,normalized growth,"locus YBR160W, strain CDC28, stronger effect = lower value",0.983
same,normalized growth,"locus YDL017W, strain CDC7, stronger effect = lower value",0.985
same,normalized growth,"locus YDL028C, strain MPS1, stronger effect = lower value",0.994
same,normalized growth,"locus YDL101C, strain DUN1, stronger effect = lower value",0.985
same,normalized growth,"locus YDL108W, strain KIN28, stronger effect = lower value",1
same,normalized growth,"locus YDL132W, strain cdc53, stronger effect = lower value",0.981
same,normalized growth,"locus YDL214C, strain PRR2, stronger effect = lower value",1.01
same,normalized growth,"locus YDR052C, strain DBF4, stronger effect = lower value",0.981
same,normalized growth,"locus YDR054C, strain cdc34, stronger effect = lower value",0.981
same,normalized growth,"locus YDR226W, strain ADK1, stronger effect = lower value",0.974
same,normalized growth,"locus YDR477W, strain SNF1, stronger effect = lower value",0.981
same,normalized growth,"locus YER123W, strain YCK3, stronger effect = lower value",0.942
same,normalized growth,"locus YER133W, strain GLC7, stronger effect = lower value",0.99
same,normalized growth,"locus YFL009W, strain cdc4, stronger effect = lower value",0.981
same,normalized growth,"locus YFL029C, strain CAK1, stronger effect = lower value",0.997
same,normalized growth,"locus YFR003C, strain YPI1, stronger effect = lower value",0.991
same,normalized growth,"locus YFR019W, strain FAB1, stronger effect = lower value",0.933
same,normalized growth,"locus YFR028C, strain CDC14, stronger effect = lower value",0.979
same,normalized growth,"locus YGR040W, strain KSS1, stronger effect = lower value",0.974
same,normalized growth,"locus YGR052W, strain FMP48, stronger effect = lower value",0.931
same,normalized growth,"locus YGR092W, strain DBF2, stronger effect = lower value",0.965
same,normalized growth,"locus YHR030C, strain SLT2, stronger effect = lower value",1.01
same,normalized growth,"locus YHR079C, strain IRE1, stronger effect = lower value",0.972
same,normalized growth,"locus YHR082C, strain KSP1, stronger effect = lower value",0.925
same,normalized growth,"locus YHR205W, strain SCH9, stronger effect = lower value",1
same,normalized growth,"locus YIL147C, strain SLN1, stronger effect = lower value",0.992
same,normalized growth,"locus YJL095W, strain BCK1, stronger effect = lower value",0.946
same,normalized growth,"locus YJL128C, strain PBS2, stronger effect = lower value",0.988
same,normalized growth,"locus YJL157C, strain FAR1, stronger effect = lower value",1
same,normalized growth,"locus YJR016C, strain ILV3, stronger effect = lower value",0.986
same,normalized growth,"locus YJR066W, strain TOR1 (second series), stronger effect = lower value",0.966
same,normalized growth,"locus YJR066W, strain TOR1, stronger effect = lower value",0.82
same,normalized growth,"locus YKL048C, strain ELM1, stronger effect = lower value",1
same,normalized growth,"locus YKL067W, strain YNK1, stronger effect = lower value",1.02
same,normalized growth,"locus YKL101W, strain HSL1, stronger effect = lower value",1.02
same,normalized growth,"locus YKL193C, strain SDS22, stronger effect = lower value",0.973
same,normalized growth,"locus YKL203C, strain TOR2, stronger effect = lower value",0.965
same,normalized growth,"locus YLR113W, strain HOG1, stronger effect = lower value",0.957
same,normalized growth,"locus YLR133W, strain CKI1, stronger effect = lower value",1.01
same,normalized growth,"locus YLR403W, strain SFP1, stronger effect = lower value",0.976
same,normalized growth,"locus YML070W, strain DAK1, stronger effect = lower value",1.02
same,normalized growth,"locus YMR001C, strain CDC5, stronger effect = lower value",0.984
same,normalized growth,"locus YMR205C, strain PFK2 (second series), stronger effect = lower value",1.02
same,normalized growth,"locus YMR277W, strain FCP1, stronger effect = lower value",0.978
same,normalized growth,"locus YNL006W, strain LST8, stronger effect = lower value",0.986
same,normalized growth,"locus YNL020C, strain ARK1, stronger effect = lower value",1.01
same,normalized growth,"locus YNL161W, strain CBK1, stronger effect = lower value",0.976
same,normalized growth,"locus YNL183C, strain NPR1, stronger effect = lower value",0.968
same,normalized growth,"locus YNL207W, strain RIO2, stronger effect = lower value",0.975
same,normalized growth,"locus YNL222W, strain SSU72, stronger effect = lower value",0.983
same,normalized growth,"locus YNL307C, strain MCK1 (second series), stronger effect = lower value",1
same,normalized growth,"locus YOL078W, strain AVO1, stronger effect = lower value",0.976
same,normalized growth,"locus YOL136C, strain PFK27, stronger effect = lower value",1.03
same,normalized growth,"locus YOR061W, strain CKA2, stronger effect = lower value",0.995
same,normalized growth,"locus YOR119C, strain RIO1, stronger effect = lower value",0.833
same,normalized growth,"locus YOR231W, strain MKK1, stronger effect = lower value",0.936
same,normalized growth,"locus YOR329C, strain SCD5, stronger effect = lower value",0.979
same,normalized growth,"locus YPL031C, strain PHO85, stronger effect = lower value",0.981
same,normalized growth,"locus YPL153C, strain RAD53, stronger effect = lower value",0.968
same,normalized growth,"locus YPL204W, strain HRR25, stronger effect = lower value",0.972
same,normalized growth,"locus YPL209C, strain IPL1, stronger effect = lower value",0.979
same,normalized growth,"locus YPL256C, strain CLN2, stronger effect = lower value",0.954
same,normalized growth,"locus YPR025C, strain CCL1, stronger effect = lower value",0.984
same,normalized growth,"locus YPR106W, strain ISR1, stronger effect = lower value",1
same,normalized growth,"locus YPR111W, strain DBF20, stronger effect = lower value",0.998
same,normalized growth,"strain NNK1, stronger effect = lower value",0.992
same,normalized growth,"strain TSCII, stronger effect = lower value",0.985
